The list is not random: actives were taken first. Their share in the collection is about 4.4%.
TRHR PAM = allosterically enhances the human TRH receptor; 360,000 compounds, 0.66% hits; TRHR cells, fluo-8 calcium fluorescence, EC20 TRH enhancement; enhancement, % at 2 µM; P34981; in the data active = enhancement above about 30%; note: 0% is about no effect
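Enhancer read-out: after compound pinning and an initial kinetic agonist-mode read, an EC20 of TRH (10 nM final) was injected and fluo-8 calcium signal (Ex 480/Em 530) followed at 1 s/cycle for 100 cycles in TRHR-expressing cells.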
D1 antagonist = antagonists of human D1 dopamine receptor. activity change, negative = inhibition, % at 10 µM. P21728. 360,000 compounds, 3.2% hits. HEK293 TREx D1 cells, calcium flux, dopamine EC80; active compounds read low; in the data active = activity change below about -30%; note: % is set by controls: 0 for no effect and ±100 for the full control effect
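Calcium flux readout: force-coupled, inducible Hek293 Trex D1 line, cells induced overnight at 30 C with tetracycline, dye-loaded 30–90 min at RT. Antagonism scored against EC80 dopamine challenge given 180 s after compound.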
D1 potentiator = enhances dopamine response at the human D1 receptor. P21728. HEK293 TREx D1 cells, calcium flux, dopamine EC20 potentiation. potentiation, % at 10 µM. 360,000 compounds, 0.036% hits. AID 504651; in the data active = potentiation above about 30%; note: 0% is about no effect
USP1 inh = USP1/UAF1 (human) deubiquitinase inhibition | recombinant USP1/UAF1, Ub-Rhodamine cleavage fluorescence | Potency, µM (highest dose often 57.1 µM), inactives show at the highest dose activity change, negative = inhibition, hits mostly inhibitors | AID 743255 | 390,000 compounds, 0.23% hits | O94782; active = well fitted inhibition curve with a large enough effect; inconclusive = small, poorly fitted or top-dose-only effect; inactive = no such curve, though single readings can be large or run the other way; note: potency is the fitted concentration of half-maximal effect; % is set by controls: 0 for no effect and ±100 for the full control effect; nearly all actives have a fitted effect of over 60% in size
Target sequence (O94782 whole entry, looked up): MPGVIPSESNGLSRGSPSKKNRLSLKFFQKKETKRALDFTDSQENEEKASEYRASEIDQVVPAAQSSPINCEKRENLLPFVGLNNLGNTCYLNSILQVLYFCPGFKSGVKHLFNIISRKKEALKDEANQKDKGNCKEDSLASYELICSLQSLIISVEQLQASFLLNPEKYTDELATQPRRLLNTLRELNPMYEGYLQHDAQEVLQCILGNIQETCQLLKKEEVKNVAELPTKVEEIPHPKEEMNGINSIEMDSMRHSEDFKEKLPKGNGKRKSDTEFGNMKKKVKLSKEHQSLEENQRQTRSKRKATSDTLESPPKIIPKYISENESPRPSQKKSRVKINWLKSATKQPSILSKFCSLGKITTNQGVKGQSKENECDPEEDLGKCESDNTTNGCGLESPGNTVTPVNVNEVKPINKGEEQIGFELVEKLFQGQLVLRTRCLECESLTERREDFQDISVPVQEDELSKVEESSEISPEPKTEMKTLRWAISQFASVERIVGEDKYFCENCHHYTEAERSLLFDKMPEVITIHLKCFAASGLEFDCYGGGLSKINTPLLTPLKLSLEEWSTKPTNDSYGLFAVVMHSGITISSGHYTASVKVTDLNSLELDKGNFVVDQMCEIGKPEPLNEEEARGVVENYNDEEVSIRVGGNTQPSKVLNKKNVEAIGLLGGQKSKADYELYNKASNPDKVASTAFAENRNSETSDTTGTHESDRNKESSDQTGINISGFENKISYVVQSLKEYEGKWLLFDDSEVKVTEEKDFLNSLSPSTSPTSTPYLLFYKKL
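High-throughput fluorogenic screen: 1nM USP1/UAF1 complex, Ub-Rho substrate 150nM final, 50mM HEPES pH 7.8 with 0.5mM EDTA, 0.1 mg/ml BSA, 1mM TCEP and 0.01% Tween-20.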
TRHR agonist = agonists of human TRH receptor. P34981. TRHR cells, calcium flux fluo-8, FDSS agonist mode. activation, % at 2 µM. 360,000 compounds, 0.18% hits. AID 493084; note: 0% is about no effect
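In this calcium-flux screen, cells bearing human TRHR are dye-loaded with fluo-8, baselined for 10 cycles, then exposed to library compounds; positive kinetic calcium responses during the agonist phase mark hits, with TRH as control.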
D1 agonist = human D1 receptor agonism; P21728; HEK293 T-REx D1 cells, calcium flux, agonist mode; activation, % at 2 µM; 360,000 compounds, 1% hits; AID 504660; note: 0% is about no effect
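Tetracycline-induced HEK293 TREx D1 cells, force-coupled to calcium signalling, were dye-loaded with a no-wash calcium kit. Compound was pin-added after a 10 s baseline. Fluorescence was read kinetically at 1 cycle/s for 180 s, with calcium rises flagged as agonism.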
Numbers without * were called inactive; ? = inconclusive; · = no result given. Cut-off read from the data, not from the text of the source, unless noted: active = activation above about 30%; inactive = the rest.

SMILES	TRHR PAM	D1 antagonist	D1 potentiator	USP1 inh	TRHR agonist	D1 agonist
CNC(=O)c1ccccc1NC(=O)c1ccco1	-1.6	-17.1	-0.1	0.5%	0.4	-1.2
O=C(CNC(=O)c1ccccc1)N[C@H](C(=O)Nc1cc(C(F)(F)F)ccc1Cl)c1ccccc1	-1.9	7.1	-1.9	·	-1.1	4.4
O=C(COc1ccc(Cl)cc1Cl)Nc1nnc(C2=COCCO2)o1	-7.8	-68.8*	-7.4	-20.7%	0.1	1.8
COc1cccc(Nc2nc(N)c([N+](=O)[O-])c(N3CCOCC3)n2)c1	0.7	18.1	-0.4	-20.9%	-0.3	-0.6
CCCNC(=O)c1ccc2c(=O)c(O)c(C)[nH]c2c1	-1.3	-5.8	-4.8	-22.2%	0.3	3.8
COc1ccc(-c2ccc(=O)n(CC(=O)Nc3cc(OC)ccc3OC)n2)cc1	6.5	7.6	-6.0	-23.9%	-1.5	1.7
Cc1ccc(-n2ncc(C(=O)NCCc3ccccc3)c2C2CCN(C(=O)OC(C)(C)C)CC2)c(C)c1	-19.5	-5.1	-3.7	-35.4%	0.3	4.2
Cc1nn(S(=O)(=O)c2cccs2)c(C)c1Sc1ccc([N+](=O)[O-])cc1	-9.0	-5.0	5.1	-8.8%	0.0	0.4
Cc1cccc(C)c1OC(=O)CSc1nnc(-c2ccc3c(c2)OCO3)o1	4.2	-9.0	-1.6	-18.8%	0.0	1.6
O=C(CCc1nc(-c2ccccc2F)no1)NC1CCN(Cc2ccccc2)CC1	4.3	-30.1*	-5.7	-10.2%	-0.5	31.1*
Cc1ccc(C)c(CN2CCCN(Cc3ccc(F)cc3)S2(=O)=O)c1	-0.6	3.6	-0.3	-9.2%	0.5	5.3
Cc1ccc2nc(-c3ccc(NC(=O)COC(=O)c4ccc(Br)o4)cc3)sc2c1	4.5	-6.6	45.9*	-15.1%	0.5	3.6
CC(=O)Nc1ccc(NC(=O)C(C)OC(=O)c2ccc(N(C)C)cc2)cc1 (configuration not stated)	-4.2	-16.1	·	-22.6%	0.0	5.0
Cc1ccccc1-n1c2nc(=O)[nH]c(=O)c-2cc2c(Cl)cccc21	-6.8	3.9	-0.3	-16.1%	10.3	5.9
COc1ccc(CC2(CO)CCN(S(=O)(=O)c3sccc3C)CC2)cc1	-5.3	-13.7	-6.0	-18.4%	-0.1	32.1*
CC(=O)Oc1ccc(/C=C2/Oc3ccccc3C2=O)cc1	-6.9	11.1	1.2	-16.4%	2.5	12.0
COC(=O)c1cc(NC(=O)CSc2ncn[nH]2)ccc1Cl	0.5	-44.0*	-3.6	-7.7%	0.0	1.2
C(=N\NC1=Nc2cccc3cccc1c23)/c1ccccc1	-24.2	20.7	1.8	38.3%	-1.3	14.9
CN(C)c1ccc(CN2CCc3nc(N4CCN(c5ccccn5)CC4)ncc3C2)cc1	-2.4	-5.7	0.1	-15.0%	-0.8	-0.9
COC(=O)c1ccc(CN2CCC(CO)(Cc3ccccc3Cl)CC2)cc1	3.3	-1.8	1.2	-15.7%	0.3	3.8
CC(C)OCCCn1c(=O)c2ccccc2n2c(-c3ccc(F)c(F)c3)nnc12	4.5	-10.1	-2.4	8.7%	-1.4	11.3
CCCCn1cnc2c(c(-c3ccccc3)c(-c3ccccc3)n2Cc2ccco2)c1=N	-11.9	-3.5	-8.2	-2.7%	0.9	47.4*
Cc1c(O)ccc(-c2[nH]ncc2-c2nc3ccccc3s2)c1O	-9.7	-43.0*	-9.9	-19.9%	0.0	6.5
O=C(NC1CCN(Cc2ccccc2)C1)c1cc(COc2ccc(F)cc2F)on1 (configuration not stated)	31.0*	2.0	-3.5	-20.2%	-0.1	11.0
CCOc1cc(CNCCO)ccc1OCC(=O)NC(C)(C)C	-2.7	-6.3	1.5	-3.5%	0.8	2.0
SMILES	TRHR PAM	D1 antagonist	D1 potentiator	USP1 inh	TRHR agonist	D1 agonist
Cc1ccc(-c2nc(N)sc2CC(=O)OCC(=O)NC2CCCC(C)C2C)cc1 (configuration not stated)	-2.7	-41.4*	-11.8	-19.3%	-0.5	2.8
COCc1nn2c(N)c(-c3ccccc3)cnc2c1-c1ccccc1	3.6	-35.0*	-6.7	3.6%	0.3	1.8
O=C(NCc1ccco1)c1ccccc1NS(=O)(=O)c1ccc(Cl)s1	-10.6	·	-1.4	-17.8%	1.2	20.8
O=C(Cn1cnc2ccccc21)OCC(=O)N1CCCc2ccccc21	-0.6	-60.6*	-1.1	?	0.3	7.5
O=c1oc2ccccc2c2c1C1O[C@](c3ccsc3)(Cc3ccccc31)O2	-3.1	-2.1	-0.2	·	-0.7	0.8
CCC(NC(=S)NCc1ccc(F)cc1)c1ccccc1 (configuration not stated)	-1.8	-7.4	-1.1	-15.2%	2.2	40.2*
COc1ccc(NS(=O)(=O)c2ccc(O)c(C(=O)OCC(=O)NC(C)C3CC4CCC3C4)c2)cc1 (configuration not stated)	-0.5	13.8	6.4	2.3%	0.7	10.8
COc1cc(C(CC(=O)N2CCOCC2)c2c(OC)cc(OC)c3ccc(=O)oc23)cc(OC)c1OC (configuration not stated)	-1.5	0.7	5.8	-11.9%	-0.3	1.5
Cc1ccsc1C(=O)NCC(=O)OCc1ccccc1	-6.9	-30.2*	-7.5	-13.1%	-1.5	2.6
Cn1ccc2cc(S(=O)(=O)N3CCCC(C(=O)NCc4ccc(F)cc4)C3)ccc21 (configuration not stated)	-4.2	8.0	-3.5	-4.6%	-0.4	-0.2
CCN(CC)C(=O)COc1ccc(/C(C)=N/NC(=O)c2ccccc2O)cc1	6.2	-50.8*	-4.2	-12.5%	0.2	2.0
N#CCC(=O)Nc1ccc(C(=O)OCC(=O)N=c2sccn2Cc2ccccc2Cl)cc1	1.0	-45.6*	-10.3	-23.6%	2.0	3.6
CCN(CCCC(=O)c1ccc(F)cc1)CCc1ccccc1	3.0	-35.6*	-5.2	-14.7%	0.9	16.1
COc1cccc(Cn2cc(N)cn2)c1	32.3*	-4.8	2.8	-9.5%	0.1	1.6
COc1cccc(C(=O)Nc2cccc(C(=O)OCc3cc(=O)n4c5c(sc4n3)CCCC5)c2)c1	1.8	-19.4	0.1	-16.1%	-0.4	-2.2
CC(C)(C)OC(=O)Cc1nnc(C(C(=O)OCc2ccccc2)c2ccccc2)o1 (configuration not stated)	-0.4	9.3	1.4	·	1.2	9.2
Cc1ccc2c(c1)C1CN(C)CCC1N2Sc1ccccc1[N+](=O)[O-] (configuration not stated)	-1.4	-95.0*	-8.1	-19.8%	0.6	20.2
Cc1ccc2nc(-c3ccc(NC(=O)COC(=O)c4ccc([N+](=O)[O-])o4)cc3)sc2c1	-7.9	7.2	-4.8	-21.3%	0.3	1.2
Cc1c(CNCCc2ccc(Cl)cc2)c(C(=O)O)c(C)n1Cc1ccccc1	-1.1	-4.4	-2.1	-24.7%	0.4	4.4

High-throughput results deposited in PubChem BioAssay by National Center for Advancing Translational Sciences (NCATS).
